Measurements taken from the supplement of paper PMC10811239.

What follows are compounds tested on LEGO organoid PT (PTEN-/-; TP53-/-) (assay: bioluminescence (viable cell) signal fold change after vs before treatment, normalised to DMSO (ratio); higher = more tumour cell growth / less inhibition). Conditions: 10 µM; treatment time 6 days.
Procedure: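 Luc2-labelled iPSC-derived glioblastoma-like organoids (LEGOs, genotypes PT = PTEN-/-;TP53-/-, PTCC = plus CDKN2A/B-/-, PTN = plus NF1-/-) were treated with 10 uM drug for 6 days (applied every other day) at 37 C. Bioluminescence imaging was done before treatment and 2 days after the last dose. BLI signals were normalised to the DMSO control on the same day and then to the pre-treatment signal (N=3).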

SMILES | bioluminescence
Cl.NC12CC3CC(CC(C3)C1)C2 [Amantadine hydrochloride] | 0.852
CCCc1nc(C)c2c(=O)[nH]c(-c3cc(S(=O)(=O)N4CCN(CC)CC4)ccc3OCC)nn12 [Vardenafil] | 1.36
Cl.O=C1CN2Cc3c(ccc(Cl)c3Cl)NC2=N1 [Anagrelide hydrochloride] | 1.02
CC[C@H](C)C(=O)O[C@H]1C[C@@H](C)C=C2C=C[C@H](C)[C@H](CC[C@@H]3C[C@@H](O)CC(=O)O3)[C@H]21 [Lovastatin] | 1.33
Nc1ncnc2c1ncn2[C@@H]1O[C@H](CO)[C@@H](O)[C@H]1OP(=O)(O)O [Adenosine-2'-monophosphate] | 1.31
CNC(=O)c1cc(Oc2ccc(NC(=O)Nc3ccc(Cl)c(C(F)(F)F)c3)cc2)ccn1.Cc1ccc(S(=O)(=O)O)cc1 [Sorafenib tosylate] | 0.401
N#Cc1ccc2[nH]cc(CCCCN3CCN(c4ccc5oc(C(N)=O)cc5c4)CC3)c2c1 [Vilazodone] | 0.812
N[C@@H](CC(=O)O)C(=O)O [L-Aspartic acid] | 0.844
O=C1CCc2ccc(OCCCCN3CCN(c4cccc(Cl)c4Cl)CC3)cc2N1 [Aripiprazole] | 0.399
CC[C@]1(O)C[C@H]2C[N@](CCc3c([nH]c4ccccc34)[C@@](C(=O)OC)(c3cc4c(cc3OC)N(C=O)[C@H]3[C@@](O)(C(=O)OC)[C@H](OC(C)=O)[C@]5(CC)C=CCN6CC[C@]43[C@@H]65)C2)C1.O=S(=O)(O)O [Vincristine sulfate] | 0.224
Cc1nc2n(c(=O)c1CCN1CCC(c3noc4cc(F)ccc34)CC1)CCCC2 [Risperidal] | 1.57
O=C(O)Cc1ccccc1Nc1c(Cl)cccc1Cl [Diclofenac] | 1.11
CC/C(=C(\c1ccccc1)c1ccc(OCCN(C)C)cc1)c1ccccc1.O=C(O)CC(O)(CC(=O)O)C(=O)O [Tamoxifen Z-isomer citrate] | 0.933
Nc1nnc(-c2cccc(Cl)c2Cl)c(N)n1 [Lamotrigine] | 0.852
C[C@]12C=CC(=O)C=C1CC[C@@H]1[C@@H]2C(=O)C[C@@]2(C)[C@H]1CC[C@]2(O)C(=O)CO [Prednisone] | 1.13
C[C@@H](Oc1cc(-c2cnn(C3CCNCC3)c2)cnc1N)c1c(Cl)ccc(F)c1Cl [Crizotinib] | 0.492
CN(C)CCc1c[nH]c2ccc(Cn3cncn3)cc12.O=C(O)c1ccccc1 [Rizatriptan benzoate] | 0.898
CC(C)NCC(O)COc1cccc2ccccc12.Cl (stereo not given) [Propranolol hydrochloride] | 1.03
CC1=C(CC(=O)O)c2cc(F)ccc2/C1=C\c1ccc(S(C)=O)cc1 (stereo not given) [Sulindac] | 2.8
C#CCN[C@@H]1CCc2ccccc21 [Rasagiline] | 2.76

SMILES | bioluminescence
C#CCN[C@@H]1CCc2ccccc21.CS(=O)(=O)O [Rasagiline Mesylate] | 0.604
CC(=O)NCCCS(=O)(=O)[O-].CC(=O)NCCCS(=O)(=O)[O-].[Ca+2] [Acamprosate calcium] | 2.61
C[C@@H]1COCCN1c1cc(C2([S@](C)(=N)=O)CC2)nc(-c2ccnc3[nH]ccc23)n1 [Ceralasertib] | 0.917
O=C(CCCN1CCC(O)(c2ccc(Cl)cc2)CC1)c1ccc(F)cc1 [Haloperidol] | 0.925
C[C@]12CCC3=C4CCC(=O)C=C4CC[C@H]3[C@@H]1CC[C@@]2(O)CC#N [Dienogest] | 0.653
CCOC(=O)N1CC\C(CC1)=C1\c2ccc(Cl)cc2CCc2cccnc12 [Loratadine] | 0.684
CCCCC1C(=O)N(c2ccccc2)N(c2ccccc2)C1=O [Phenylbutazone] | 2.33
CC(=O)OCC(=O)[C@@]1(O)[C@H](C)C[C@H]2[C@@H]3CCC4=CC(=O)C=C[C@]4(C)[C@@]3(F)[C@@H](O)C[C@@]21C [Dexamethason acetate] | 1.76
C[C@]12C=CC(=O)C=C1CC[C@@H]1[C@@H]2[C@@H](O)C[C@@]2(C)[C@H]1CC[C@]2(O)C(=O)CO [Prednisolone] | 0.904
CCCCCCCCCC(=O)OCCN1CCN(CCCN2c3ccccc3Sc3ccc(C(F)(F)F)cc32)CC1 [Fluphenazine decanoate] | 0.875
NC(=O)c1cnccn1 [Pyrazinamide] | 0.603
CS(=O)(=O)c1ccc(C2=C(c3ccccc3)C(=O)OC2)cc1 [Rofecoxib] | 1.25
Cc1cc(NS(=O)(=O)c2ccc(N)cc2)no1 [Sulfamethoxazole] | 3.73
CC(C)(C)c1cc(C(C)(C)C)c(NC(=O)c2c[nH]c3ccccc3c2=O)cc1O [Ivacaftor] | 0.378
CCCCCOC(=O)Nc1nc(=O)n([C@@H]2O[C@H](C)[C@@H](O)[C@H]2O)cc1F [Capecitabine] | 2.21
CNCC[C@@H](Oc1ccccc1C)c1ccccc1.Cl [Atomoxetine hydrochloride] | 0.833
C/C(O)=C(\C#N)C(=O)Nc1ccc(C(F)(F)F)cc1 [Teriflunomide] | 1.68
Oc1c(I)cc(Cl)c2cccnc12 [Clioquinol] | 0.859
Cc1cn([C@H]2C[C@H](N=[N+]=[N-])[C@@H](CO)O2)c(=O)[nH]c1=O [Zidovudine] | 5.37
COc1ccc2c(c1)c(CC(=O)O)c(C)n2C(=O)c1ccc(Cl)cc1 [Indometacin] | 1.04
